Screening data: PubChem BioAssay, Buhrlage Lab, Dana-Farber Cancer Institute and Novartis Institutes for BioMedical Research (Cambridge, Mass)
UCHL1 block = inhibitors of human UCHL1 deubiquitinase | AID 1645859 | inhibition, % at 20 µM | 47,000 tested, 0.2% active | purified UCHL1, Ub-rhodamine cleavage fluorescence | P09936
Target sequence (P09936 whole entry, looked up): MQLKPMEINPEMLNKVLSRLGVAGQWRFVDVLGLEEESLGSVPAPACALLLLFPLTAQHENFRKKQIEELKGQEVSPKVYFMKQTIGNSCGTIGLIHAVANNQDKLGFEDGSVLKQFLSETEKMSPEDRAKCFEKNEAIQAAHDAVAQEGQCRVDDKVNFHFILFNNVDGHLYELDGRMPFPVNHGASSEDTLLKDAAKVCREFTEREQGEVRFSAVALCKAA
USP10 block = blocks human USP10 ubiquitin-rhodamine cleavage; Q14694; purified USP10, Ub-rhodamine fluorescence, 60 min; inhibition, % at 20 µM; 47,000 tested, 1.1% active
OTUD3 block = human OTUD3 deubiquitinase inhibition; purified OTUD3, Ub-rhodamine fluorescence, 2 h; 47,000 tested, 0.7% active; inhibition, % at 25 µM; AID 1645858; Q5T2D3
USP8 inh = inhibitors of human USP8 deubiquitinase; purified USP8, Ub-rhodamine cleavage fluorescence, 30 min; inhibition, % at 20 µM; 47,000 tested, 4.2% active; AID 1645853
USP7 inh = blocks human USP7 ubiquitin-rhodamine cleavage. purified USP7, Ub-rhodamine cleavage fluorescence. inhibition, % at 20 µM. 47,000 tested, 0.3% active
Active calls of the source: *. Shown are actives, neighbours in structure and some others; about 4.9% of the full set was active somewhere. Rule as the data show it: active = inhibition above about 30%; inactive = the rest.

SMILES	UCHL1 block	USP10 block	OTUD3 block	USP8 inh	USP7 inh
Cc1nc(CNC(=O)C(C)Oc2ccccc2Cl)cs1 (stereo not drawn)	-0.4	-1.9	7.5	-0.1	1.6
Cc1cc(Cl)ccc1OCC(=O)Nc1ccccc1	0.4	2.3	-2.7	0.0	-13.5
COc1ccccc1CNC(=O)c1ccccc1OCc1ccccc1Cl	6.1	12.3	30.4*	13.2	-12.7
CN1CCC(N2CCC[C@H]2c2nc(-c3ccc(-c4ccncc4)nc3)no2)CC1	0.6	-7.8	-3.6	3.1	-2.1
O=C(c1ccc(Cl)cc1)N(c1ccccn1)C1CCCCC1	10.9	70.7*	43.7*	54.2*	51.6*
Cc1cc(=O)c2c(O)oc(O)c3c(O)cc(=O)c1c32	7.0	-0.1	-1.7	30.9*	-85.2
O=C(Cc1cccc2ccccc12)Nc1nc2ccc(Br)cc2s1	-0.8	0.0	-6.0	-88.3	-37.8
Cc1ccc(S(=O)(=O)CC(=O)Nc2ccc(-c3nc4ccccc4s3)c(O)c2)cc1	0.0	27.0	-5.9	80.0*	10.4
O=C(COc1ccc2ccccc2c1)NCc1nnnn1-c1ccc(F)c(F)c1	0.0	2.1	-4.4	-22.4	2.0
NS(=O)(=O)c1ccc(NC(=O)c2ccc3c(c2)CC(c2ccccc2)OC3=O)cc1 (stereo not drawn)	1.7	13.9	0.4	0.5	-0.1
O=C(Nc1ccc(-n2cccc2)cc1)c1cccc([N+](=O)[O-])c1	-4.0	18.9	-0.2	30.8*	0.1
Cc1ccc(Nc2nc(O)c(CC(=O)Nc3cccc(Cl)c3C)s2)cc1C	2.0	30.5*	18.6	63.0*	12.2
Cn1ccnc1C(=O)N1CCC[C@@]2(C[C@@H](Oc3ccc(F)c(Cl)c3)CO2)C1	-4.3	-0.9	-7.2	-3.2	-4.1
O=C(Nc1ccc(-n2cccc2)c(Cl)c1)c1cccc([N+](=O)[O-])c1	5.5	8.7	-6.1	-2.2	-37.5
O=S(=O)(c1ccccc1)c1nnn2c1nc(Nc1ccc(F)cc1)c1ccccc12	2.4	9.9	5.5	52.1*	7.7
Cc1ccc(NC(=O)NC2CCc3nc(C(F)(F)F)cn3C2)cc1 (stereo not drawn)	-0.1	1.1	-4.1	5.9	-2.1
Fc1ccc(CNc2nn3c(-c4cccnc4)cnc3s2)cc1	-0.7	4.8	-3.0	-2.8	-16.4
CCn1cc(NC(=O)c2cc(C)n(C(F)F)n2)c(C(=O)NC2CCCC2)n1	2.6	-0.3	-0.9	-49.7	-0.1
COc1cc2c(cc1OC)C(=O)C(CN1CCOCC1)CC2 (stereo not drawn)	1.2	-1.0	-0.1	7.1	4.6
Cc1ccc(NC(=O)Cn2c3ncccc3c(=O)n2-c2ccccc2)cc1	-0.6	1.7	-5.1	2.5	5.3
O=C(NCc1ccc(Cl)cc1)c1noc2c1CCc1sccc1-2	-2.1	-7.0	-0.8	74.7*	-4.3
CCc1ccc(NC(=O)Cc2nnc(-c3ccc4ncccc4c3)o2)cc1	-0.7	-5.1	14.8	51.3*	1.7
Cc1ccc(CNC(=O)Cn2c(=O)n(-c3ccccc3)c3ncccc32)cc1	0.1	3.9	3.8	33.3*	3.4
Cc1cc(C)nc(SCc2cc(=O)n3[nH]c(C)c(-c4ccccc4)c3n2)n1	2.0	12.6	14.0	-108.0	9.5
Cc1sc(NC(=O)Cn2nnc3ccccc32)nc1-c1ccc2c(c1)CCN2C(=O)c1ccccc1F	3.1	55.5*	2.9	49.8*	8.7
SMILES	UCHL1 block	USP10 block	OTUD3 block	USP8 inh	USP7 inh
O=C(NCc1ccccc1Cl)c1nc(CS(=O)(=O)c2ccccc2)no1	0.7	0.9	8.4	8.8	1.6
COc1cc(N)c(Cl)cc1C(=O)OCC(=O)c1ccc2c(c1)OCCO2	8.4	5.0	1.0	-3.3	-43.7
Cc1ccc2ccc3c(c2n1)OC(N)=C(C#N)C3c1ccncc1 (stereo not drawn)	-4.4	-1.9	-12.3	65.9*	-5.2
COCCN1C[C@@H]2C(=O)N(C)C3(CCN(S(=O)(=O)c4cccc(C)c4)CC3)[C@@H]2C1	-1.9	-2.8	-5.3	-58.1	-2.9
COc1cc(NC(=O)Cn2c(=O)n(-c3ccc(CC(=O)NCc4ccco4)cc3)c(=O)c3ccccc32)cc(OC)c1	-0.4	23.0	13.2	22.0	4.1
CCC(=O)Nc1cccnc1-c1ccc(C(=O)Nc2ccc(C)cc2)cc1	-1.1	-1.0	-5.7	-17.6	0.9
O=C1CC(c2cc3c(cc2Br)OCO3)c2cc3c(cc2N1)OCCO3 (stereo not drawn)	2.5	40.4*	-0.1	4.3	2.0
Cc1ccc(S(=O)(=O)c2nnn3c2nc(Nc2cccc(C)c2C)c2ccccc23)cc1	2.0	12.6	3.9	67.0*	13.8
CNC(=O)[C@@H]1C[C@@H]2CN(C(=O)CN3CCOCC3)CCN2[C@@]12C(=O)Nc1ccccc12	1.0	-6.6	-0.2	4.4	2.2
